MPTP block: blocks calcium-induced mitochondrial swelling. isolated mouse mitochondria, Ca2+ swelling absorbance, 30 min. inhibition, % at 10 µM. 1.4% of 360,000 active;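 active = inhibition of 50% or more, scaled per plate between neutral and stimulator controls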
tim10-1 inh: inhibits growth of tim10-1 mutant yeast | inhibition, % at 20 µM | S. cerevisiae tim10-1 ts strain growth, BacTiter-Glo, 24 h | 2.2% of 330,000 active | AID 463190;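 active = inhibition of at least 40%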;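 also: mutant grown at 25 °C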
Mdm2 MdmX PPI: human Mdm2/MdmX binding inhibition; 3% of 330,000 active; SaOS-2 split-luciferase Mdm2/MdmX complementation, luminescence; AID 485346; inhibition, % at 8 µM;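 active = inhibition of at least 50% at 8 µM in the primary screen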
Target sequence (O15151 whole entry, looked up): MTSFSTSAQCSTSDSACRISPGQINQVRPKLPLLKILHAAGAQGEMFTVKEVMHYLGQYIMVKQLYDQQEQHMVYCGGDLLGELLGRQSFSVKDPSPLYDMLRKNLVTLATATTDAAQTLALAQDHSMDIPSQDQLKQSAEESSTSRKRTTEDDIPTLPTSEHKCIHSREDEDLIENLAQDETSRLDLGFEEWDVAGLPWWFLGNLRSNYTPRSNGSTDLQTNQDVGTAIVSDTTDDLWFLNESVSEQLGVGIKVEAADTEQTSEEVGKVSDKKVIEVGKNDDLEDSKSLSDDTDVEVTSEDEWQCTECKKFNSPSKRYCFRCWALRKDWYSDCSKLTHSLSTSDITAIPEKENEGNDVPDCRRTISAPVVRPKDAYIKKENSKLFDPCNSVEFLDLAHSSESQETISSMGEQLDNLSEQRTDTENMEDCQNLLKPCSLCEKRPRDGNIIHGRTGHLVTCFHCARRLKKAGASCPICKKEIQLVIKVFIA
Target sequence (Q00987 whole entry, looked up): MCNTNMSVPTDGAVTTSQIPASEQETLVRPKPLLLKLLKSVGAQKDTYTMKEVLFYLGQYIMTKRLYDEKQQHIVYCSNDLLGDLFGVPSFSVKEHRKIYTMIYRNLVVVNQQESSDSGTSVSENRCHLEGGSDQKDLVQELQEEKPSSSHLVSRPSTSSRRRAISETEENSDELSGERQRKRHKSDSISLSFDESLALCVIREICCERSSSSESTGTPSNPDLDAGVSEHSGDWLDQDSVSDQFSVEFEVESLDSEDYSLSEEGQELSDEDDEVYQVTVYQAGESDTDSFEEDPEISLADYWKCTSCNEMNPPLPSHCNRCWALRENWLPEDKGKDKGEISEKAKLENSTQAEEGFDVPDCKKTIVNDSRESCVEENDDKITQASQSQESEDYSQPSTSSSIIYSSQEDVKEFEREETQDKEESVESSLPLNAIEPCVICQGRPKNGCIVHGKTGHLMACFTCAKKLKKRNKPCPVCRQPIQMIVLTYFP
tim23-1 inh: inhibits growth of tim23-1 mutant yeast | S. cerevisiae tim23-1 growth, BacTiter-Glo luminescence, 24 h | AID 463212 | 1.3% of 330,000 active | inhibition, % at 20 µM;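 active = growth inhibition of the mutant yeast at or above 50%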;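 also: temperature-sensitive mutant grown at 25 °C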
TIM10 inh: growth inhibitors of TIM10 yeast strain; inhibition, % at 10 µM; S. cerevisiae TIM10 strain growth, BacTiter-Glo luminescence, 24 h; 1.4% of 330,000 active; AID 463195;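 active = inhibition of 40% or more at the single tested concentration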;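 also: wild-type TIM10 isogenic control strain grown at permissive 25 °C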
tim10-1 conf: tim10-1 yeast growth inhibition, confirmed. shares compounds with tim10-1 inh. 56% of 7,400 active. S. cerevisiae tim10-1 ts strain growth, BacTiter-Glo, 24 h. inhibition, % at 20 µM;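 active = inhibition of yeast growth at or above a set limit in either of two repeat tests at 20 µM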;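 also: tim10-1 mutant grown at permissive 25 °C to find synthetic lethal compounds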
Large screens that a line does not name were inactive (follow-up assays come after a bar, where shown); ! = not active in a repeat. In the library only some 6.3% were active in any assay of this set; here they are far more common.

Cc1cc(C)nc(N/N=C/c2ccccc2OCc2ccc([N+](=O)[O-])cc2)n1	none
Cc1ccc(F)c(NC(=O)c2c(-c3ccccc3)noc2C)c1	tim10-1 inh 46.9 | tim10-1 conf 42.9
O=C(Nc1ncc2c(n1)CC(c1ccccc1)CC2=O)c1ccco1 (stereo unspecified)	none
Cc1ccccc1CC1(CO)CCCN(C(=O)c2ccccc2Cl)C1 (stereo unspecified)	none
Nc1cccc(Nc2ccccc2)c1	none
Cc1ccc(C)c(N2CCN(C(=O)CCC(=O)Nc3nnc(C(F)(F)F)s3)CC2)c1	tim10-1 inh 55 | tim10-1 conf inactive
Cc1nc(SC2CC(=O)N(c3ccccc3)C2=O)nc2c1CCCC2 (stereo unspecified)	none
COc1ccc(S(=O)(=O)N2C[C@@H](O)COC[C@@H]3O[C@H](CC(=O)NCCCN4CCOCC4)CC[C@H]32)cc1	none (no result: tim10-1 inh, Mdm2 MdmX PPI, tim23-1 inh, TIM10 inh)
C=C(C)CSc1cc(C)nc2c(-c3ccccc3)c(C)nn12	none
O=C(CCN1C(=O)/C(=C/c2ccccc2)SC1=S)NNC(=O)c1ccncc1	none
COc1ccc(C(=O)OCC(=O)Nc2cc(C)on2)c(OC)c1OC	tim10-1 inh 85 | tim10-1 conf inactive
CN1CCN(C(c2ccccc2)c2ccc(Cl)cc2)CC1 (stereo unspecified)	none
Cc1cc(C)c2nc(N3CCCN(C(=O)c4ccco4)CC3)c(C#N)cc2c1	tim10-1 inh 47 | tim10-1 conf 32
COc1ccccc1CNC(=O)Nc1nnc([C@H]2C[C@H](O)[C@@H](CO)O2)s1	none (no result: tim10-1 inh, Mdm2 MdmX PPI, tim23-1 inh, TIM10 inh)
Cc1ccc(NC(=O)COc2ccc(/C=N/NC(=O)CSCc3ccccc3)cc2)cc1	none
N#Cc1cccc(-n2c(-c3ccccc3)nnc2-c2ccccc2)c1C#N	tim10-1 inh 46.5 | tim10-1 conf 34.7
Cc1ccc(NC(=S)/C(=C(\[O-])c2ccc(Cl)s2)[n+]2cccc(CO)c2)cc1C	none
CCSc1nnc(NC(=O)CN2C(=O)N(C)C3(CCCCC3)C2=O)s1	tim10-1 inh 97 | tim10-1 conf inactive
CC1(C(=O)NS(=O)(=O)c2cccc(C#N)c2)CCN1C(=O)C1(c2ccccc2)CC1 (stereo unspecified)	none (no result: tim10-1 inh, Mdm2 MdmX PPI, tim23-1 inh, TIM10 inh)
O=C(COc1cccc2cccnc12)N/N=C/c1ccccc1O	none
COCCN(C(=S)Nc1ccc(OC)cc1)C(C)c1cccs1 (stereo unspecified)	tim10-1 inh 41 | tim10-1 conf inactive
CN(c1ccccc1)c1ncnc2c1ncn2C	none (no result: tim10-1 inh, Mdm2 MdmX PPI, tim23-1 inh, TIM10 inh)
Nc1nnc(CC(=O)N/N=C/c2ccc(-c3ccccc3Cl)o2)s1	none
CC(C)(C)NC(=O)C1c2ccccc2OCC(=O)N1Cc1ccco1 (stereo unspecified)	none (no result: tim10-1 inh, Mdm2 MdmX PPI, tim23-1 inh, TIM10 inh)
CSc1ccc(CNC(=O)C2(C)CCCN2CC(C)C)cc1 (stereo unspecified)	none (no result: tim10-1 inh, Mdm2 MdmX PPI, tim23-1 inh, TIM10 inh)
CCOC(=O)C1CCCN(C(=O)/C=C/c2ccc(Cl)cc2)C1 (stereo unspecified)	tim10-1 inh 41 | tim10-1 conf inactive
C[C@@H](C(=O)Nc1ccc(SC(F)F)cc1)N1C(=O)C2CCCCC2C1=O (stereo partly specified)	none
COc1ccc(N2CCC(CNC(=O)Nc3ccccc3)C2)cc1 (stereo unspecified)	tim10-1 inh 41 | tim10-1 conf 33
Cc1[nH]c2ccc(C(=O)N3CCN(c4ccc(F)cc4)CC3)cc2c1C	tim10-1 inh 54 | tim10-1 conf inactive
C[C@H]1CN([C@@H](C)CO)C(=O)CCCn2nncc2CO[C@H]1CN(C)S(=O)(=O)c1ccc2ccccc2c1	none (no result: tim10-1 inh, Mdm2 MdmX PPI, tim23-1 inh, TIM10 inh)
CCOC(=O)N1CCN(C(=O)c2cc(-c3ccc(F)cc3)[nH]c2C)CC1	none
O=C(c1ccoc1)N1CCC2(CC1)Oc1ccc(Cl)cc1C(=O)C21CC(c2ccc(Cl)cc2)=NO1 (stereo unspecified)	tim10-1 inh 54 | tim10-1 conf 41
CCCC(=O)Nc1nnc(SCC)s1	none
CCCCCCn1c(=O)n2n(c1=O)C[C@]1(OC(=O)NC3CC3)CN(S(=O)(=O)c3ccc(C)cc3)C[C@]1(O)C2	none (no result: tim10-1 inh, Mdm2 MdmX PPI, tim23-1 inh, TIM10 inh)
Cc1cc(-c2[nH]nc3c2C(c2ccsc2)C(C#N)=C(N)O3)c(C)s1 (stereo unspecified)	tim10-1 inh 47 | tim10-1 conf 44
CC(C)(C)NCC(=Cc1ccccc1)C(=O)c1ccccc1	none (no result: tim10-1 inh, Mdm2 MdmX PPI, tim23-1 inh, TIM10 inh)
CCCOc1cccc(NC(=O)c2c(-c3ccccc3)noc2C)c1	tim10-1 inh 40.7 | tim10-1 conf inactive
CCOC(=O)c1ccc(S(=O)(=O)Nc2cc(C(C)(C)C)no2)cc1	tim10-1 inh 41 | tim10-1 conf inactive
COc1ccc(N2C(=O)CC(Sc3ncn[nH]3)C2=O)c(OC)c1 (stereo unspecified)	none
Clc1ccc(Cn2c(/C=C/c3ccco3)nc3ccccc32)cc1	tim10-1 inh 48 | tim10-1 conf 40
O=C(c1cc2c(s1)CCCCC2)N1CCN(c2ncccn2)CC1	tim10-1 inh 45 | tim10-1 conf inactive
NC(=Nc1c([N+](=O)[O-])cnc2ccccc12)N1CCOCC1	none (no result: tim10-1 inh, Mdm2 MdmX PPI, tim23-1 inh, TIM10 inh)
COc1ccc2c(c1)CC/C(=C\c1ccc(OC)c(Cn3nc(C)cc3C)c1)C2=O	tim10-1 inh 40 | tim10-1 conf inactive
CN(C(=O)c1ccccc1)C1c2c(ccc3ccccc23)OCC1CO (stereo unspecified)	none
COc1ccc2sc(-c3ccc(S(C)(=O)=O)cc3)c(C#CCO)c2c1	tim10-1 inh 43 | tim10-1 conf 41
CCN(CC)C(=O)C1=C(C)N(Cc2ccc(OC)cc2)C(=O)C(CC(=O)NCC2CCCCC2)C1 (stereo unspecified)	none (no result: tim10-1 inh, Mdm2 MdmX PPI, tim23-1 inh, TIM10 inh)
Cn1c(N/N=C/c2cc3ccccc3nc2Cl)nc2ccccc21	tim10-1 inh 42 | tim10-1 conf 33
Cc1c(Br)c([N+](=O)[O-])nn1C(C)C(=O)N1CCCc2ccccc21 (stereo unspecified)	tim10-1 inh 40.1 | tim10-1 conf 37.0
Cc1c(N(C)S(=O)(=O)c2ccc(Cl)c(C(=O)NCC(C)(C)N3CCOCC3)c2)c(=O)n(-c2ccccc2)n1C	none (no result: tim10-1 inh, Mdm2 MdmX PPI, tim23-1 inh, TIM10 inh)
CC(C)C(C(=O)NCc1ccccc1)N1CCN(C(=O)C2CCCO2)CC1 (stereo unspecified)	none (no result: tim10-1 inh, Mdm2 MdmX PPI, tim23-1 inh, TIM10 inh)
Cc1ccc(-n2ccnc(SCC(=O)NC3CCCCC3)c2=O)cc1F	tim10-1 inh 44.0 | tim10-1 conf inactive
c1ccc2sc(-c3ccc4c(c3)OCO4)nc2c1	tim10-1 inh 45 | tim10-1 conf 46
O=C(/C=C1\C(=O)Nc2ccccc21)/C=C1\C(=O)Nc2ccccc21	none (no result: tim10-1 inh, Mdm2 MdmX PPI, tim23-1 inh, TIM10 inh)
CN(C)c1ccc(/C=N/NC(=O)C(=O)/C=C2\NC3(CCCC3)Cc3ccccc32)cc1	tim10-1 inh 42 | tim10-1 conf inactive
CCOC(=O)C1CCN(C2CC(=O)N(c3cccc(Cl)c3)C2=O)CC1 (stereo unspecified)	tim10-1 inh 42 | tim10-1 conf 37
CC(=O)NNC(=S)Nc1cc(S(=O)(=O)N(C)C)ccc1C	none
Nc1nc(-c2ccc3ccccc3c2)cs1	tim10-1 inh 43 | tim10-1 conf inactive
CCSc1cc(C)nc2c(-c3ccccc3)c(C)nn12	tim10-1 inh 40.2 | tim10-1 conf inactive
Cc1csc(NC(=O)CCn2c(=O)oc3ccc(Cl)cc32)n1	tim10-1 inh 43 | tim10-1 conf inactive
Cc1ccc(S(=O)(=O)Nc2ccc(Nc3nccn4c(-c5ccc6ccccc6c5)cnc34)cc2)cc1	none (no result: tim10-1 inh, Mdm2 MdmX PPI, tim23-1 inh, TIM10 inh)

High-throughput results deposited in PubChem BioAssay by Sanford-Burnham Center for Chemical Genomics.
